Compound activity deposited in PubChem by National Center for Advancing Translational Sciences (NCATS).
Shown are actives, neighbours in structure and some others; about 21% of the full set was active somewhere.
Pf growth 96h = Primary qHTS for delayed death inhibitors of the malarial parasite plastid, 96 hour incubation | P. falciparum luciferase reporter growth, 96 h | Potency, µM (top dose mostly 28.7 µM), for the others: at the top dose activity change, negative = inhibition, most hits filed as inhibitors | hit rate 6.9% among 320,000 | AID 504834, 2011; further: potency means the concentration at half of the fitted maximal effect; on the % scale 0 is the no-effect control and ±100 the full control effect
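Readout is luminescence from an integrated firefly luciferase in P. falciparum. Red cells, 2% hematocrit and 0.05% parasitemia final, were cultured with compound through two parasite generations (96 hours) at 37 C, 5% CO2.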
Shiga inhibitor = A qHTS for Small Molecule Inhibitors of Shiga Toxin; hit rate 9.2% among 290,000; Vero cells, Shiga toxin protein synthesis inhibition reporter; inhibition, % at 38.7 µM; in the data active means inhibition mostly above about 28%, no sharp cut-off; inactive means mostly below about 43%; further: 0% is about no effect
Cycloheximide cs = Cycloheximide Counterscreen for Small Molecule Inhibitors of Shiga Toxin; AID 2314, 2010; cell reporter, cycloheximide protein synthesis inhibition counterscreen; hit rate 12% among 300,000; max response, %; in the data active means max response mostly above about 13%, no sharp cut-off; inactive means mostly below about 14%; further: read at 38.3 µM for the half of the compounds with a filed dose; 0% is about no effect
Pf growth 48h = Primary qHTS for delayed death inhibitors of the malarial parasite plastid, 48 hour incubation; P. falciparum luciferase growth in erythrocytes, 48 h; Potency, µM (doses to about 28.7 µM), without a hit: at the top dose activity change, negative = inhibition, actives largely listed as inhibitors; hit rate 5.9% among 310,000; AID 504832, 2011; further: potency means the concentration at half of the fitted maximal effect; on the % scale 0 is the no-effect control and ±100 the full control effect
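Erythrocytes infected with P. falciparum carrying an integrated firefly luciferase reporter (2% hematocrit, 0.1% parasitemia final) were exposed to compounds in RPMI 1640 with 0.5% Albumax at 37 C, 5% CO2. Growth inhibition was scored as reduced luminescence.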
An asterisk follows results filed as active; i = inactive; ? = inconclusive; · = not tested or not shown. Unless noted, the call rests on the fitted dose curve; in most records, active means well fitted inhibition curve with a large enough effect; inconclusive means small, poorly fitted or top-dose-only effect, or another doubt; inactive means no such curve, though single readings can be large or run the other way.

SMILES	Pf growth 96h	Shiga inhibitor	Cycloheximide cs	Pf growth 48h
Cc1ccc(OCC(=O)N/N=C\c2cccn2C)c([N+](=O)[O-])c1	-21%	42*	32*	9%
Cc1cc(/C=N\NC(=O)c2cccs2)c(C)n1-c1ccc2ncccc2c1	46%	135*	40*	54%
O=C(Nc1ccc(F)cc1)Nc1ccc(N2CCCC2)c(S(=O)(=O)Nc2ccccc2Cl)c1	4.7µM*	26	11	9.3µM*
CN(C(=O)COC(=O)c1ccc(Cl)cc1N)C1CCCCC1	21%	13	21*	-8%
O=c1c2cnn(-c3ccc(F)cc3)c2ncn1Cc1ccccc1	8.3µM*	9	1	-8%
COc1ccc2cc(-c3nc4ccccc4n3C)c(=O)oc2c1	?	67*	41*	277%
CCc1ccc(C(=O)NNC(=O)CCc2nc3ccccc3c(=O)[nH]2)cc1	18%	·	·	0%
Cc1cc2c(cc1C)CN(c1ccccc1)C2	?	66*	48*	2%
CCN1C(=O)c2cccc3c(NC(=O)c4ccc(S(=O)(=O)N(C)C)cc4)ccc1c23	10%	8	-1	12µM*
O=C(O)Cc1sc(-c2ccccc2Cl)nc1-c1ccccc1	-6%	-7	4	-18%
CN1CCN(C(=O)/C=C/c2ccc(C#N)cc2)CC1	24%	3	-2	·
O=[N+]([O-])c1ccc2[nH]c(O)c(N=NC(=S)NCC3CCCO3)c2c1 (stereo unspecified)	10%	5	1	14%
Cc1cccc(C)c1NC(=S)N(Cc1ccccc1)Cc1cccnc1	-19%	-6	-11	?
Cc1ccccc1NC(=O)CCS(=O)(=O)c1ccc(Br)s1	265%	24	7	12%
O=C(NCc1cccs1)C1CCCN(S(=O)(=O)c2cccs2)C1 (stereo unspecified)	·	-2	3	-6%
CCOc1ccc(N2C(=O)c3cccnc3C2Nc2ccc(OC)cc2)cc1 (stereo unspecified)	54%	-11	-4	?
Cc1cccc(NS(=O)(=O)c2ccc(C)c(NS(=O)(=O)c3cccs3)c2)c1	31%	·	·	-1%
O=C(O)c1cc(S(=O)(=O)N2CCN(C(c3ccccc3)c3ccccc3)CC2)ccc1Cl	9.3µM*	-1	2	12µM*
COc1ccc(N(C(=O)CS(=O)CC(=O)Nc2ccc(F)cc2)C(C(=O)NC2CCCCC2)c2cccs2)cc1 (stereo unspecified)	?	-14	-5	-11%
CC1CC(C)CN(C(=O)COC(=O)c2ccc3c(c2)OCO3)C1 (stereo unspecified)	100%	·	·	98%
CN(C)CCOC(=O)[C@@H](c1ccccc1)C1(O)CCCC1	48%	·	·	36%
c1ccc(-n2nnnc2-n2nnc3ccccc32)cc1	?	-19	-5	-7%
O=C(CSc1nnc(NC(=O)C2CC2)s1)Nc1ccc2c(c1)OCCO2	34%	-4	-3	125%
Cc1ccc2c(c1)N(CC(=O)NC1CCC(C)CC1)C(=O)c1cccnc1O2 (stereo unspecified)	?	-2	2	?
Nc1c(C(=O)Nc2ccccc2)nnn1-c1ccc2c(c1)OCCO2	-2%	74*	34*	76%
SMILES	Pf growth 96h	Shiga inhibitor	Cycloheximide cs	Pf growth 48h
CN(C)S(=O)(=O)Oc1ccsc1C(=O)Nc1cccc(Cl)c1	?	16	2	1.7µM*
O=C(Nc1cccc(-c2nn[nH]n2)c1)c1ccc(Br)s1	?	-24	23*	19%
CCN(CC)c1ccc(/C=N/N2C(C)CCCC2C)c(O)c1 (stereo unspecified)	?	5	-1	?
Cc1ccc(-c2nn(-c3ccccc3)cc2C2SCC(=O)N2Cc2ccccc2)o1 (stereo unspecified)	-21%	10	-4	10µM*
CCn1c(SCC(=O)N2CCC(C)CC2)nc2c(c1=O)SC(C)C2 (stereo unspecified)	6.6µM*	-8	-2	?
O=C(O)c1cccc(Cn2cc(Cl)cn2)c1	25%	9	-4	11%
Cc1c(Cl)cccc1NC(=O)C1Cc2ccccc2CN1C(=O)c1ccccc1 (stereo unspecified)	9.3µM*	-7	7	-12%
O=S(=O)(NCc1ccccc1)c1ccc(-n2cccn2)cc1	?	-1	10	7%
CCN(c1ccccc1)S(=O)(=O)c1ccc(Cl)c(NC(=O)CN2C(=O)NC3(CCCC3)C2=O)c1	-23%	1	-1	?
CCNS(=O)(=O)c1ccc(CCC(=O)N2CCc3ccccc3C2)cc1	?	·	-4	-2%
COc1ccc2oc(=O)c(C(=O)Nc3cccc(C)c3)cc2c1	0%	49*	43*	41%
CC1CCN(S(=O)(=O)c2ccc(C(=O)N3CCCC3C(=O)O)cc2)CC1 (stereo unspecified)	15%	·	·	-7%
Brc1cccc(OCCCNC2CCCC2)c1	12µM*	-5	-3	?
CN(Cc1ccccc1Cl)C(=O)C1CC(=O)N(c2ccc3c(c2)OCCO3)C1 (stereo unspecified)	4%	·	·	-13%
Cc1cccc(NCc2ccc(O)c3ncccc23)c1C	23%	1	1	-18%
CC1CCCCC12NC(=O)N(CC(=O)OCc1ccc(Br)cc1)C2=O (stereo unspecified)	5%	·	·	?
O=C(CCl)Nc1ccc(Oc2cnc3ccccc3n2)cc1	0.74µM*	46	30*	1.7µM*
CCOC(=O)c1nc(N)c(C(=O)OCC)[nH]1	·	13	-4	16%
Cc1cccc(N/C=C/C(=O)c2cccs2)c1C	4.7µM*	74*	49*	168%
COCCOC1CCN(C(=O)c2cc(COc3ccc(F)cc3F)on2)CC1	?	75	23*	12%
CC(C)(C)c1ccc(C(=O)Nc2ccc(Cl)cc2)cc1	110%	101*	43*	128%
C#CCOCCOCCOCCNc1nc(N2CCN(C(=O)CCCCCCCCCCNC(=O)Cn3cc(CCCCCN)nn3)CC2)nc(N2CCN(C(=O)CCCCCCCCCCNC(=O)[C@@H](CCSC)n3cc(CCO)nn3)CC2)n1	1µM*	·	·	1.2µM*
COc1ccc2c(c1)c1ncnc(N3CCN(Cc4ccc5c(c4)OCO5)CC3)c1n2C	i	-2	-2	?
COC(=O)CCn1[nH]c(=O)c2ccccc2c1=O	9.3µM*	-10	-2	0%
CC1CCCCC1NC(=O)/C=C/c1nc2ccccc2s1 (stereo unspecified)	?	76	30*	4%
SMILES	Pf growth 96h	Shiga inhibitor	Cycloheximide cs	Pf growth 48h
COc1ccc(S(=O)(=O)N2CCN(C(=O)c3cc(-c4ccc(Br)cc4)n[nH]3)CC2)cc1OC	?	-7	10	9.3µM*
COc1ccccc1NC(=O)c1ccc2c(c1)nnn2C	?	27	1	-8%
Cn1cccc2[nH]c(=O)nc1-2	19%	-4	-3	1%
C=CCc1cccc2cc(-c3nc4ccc(C)cc4[nH]3)c(=O)oc12	·	91*	36*	·
COc1ccc(C)cc1NC(=O)c1ccc(CN2CCc3ccccc3C2)cc1	1%	-3	1	-15%
O=C(COc1ncnc2ccccc12)c1ccc(Cl)cc1	76%	79*	26*	0%
CCCN(C(=O)c1cccc(-n2cccc2)c1)c1c(N)n(Cc2ccccc2)c(=O)[nH]c1=O	1%	·	·	?
